Measurements taken from PubChem BioAssay AID588726 (The Scripps Research Institute Molecular Screening Center, 2011).
In all, about 360,000 compounds went through this assay and about 8,200 (2.3%) were called active. The full list was thinned out, with actives kept by preference. Unmarked numbers belong to inactive results. No stated cut-off is given here; in the data, active means inhibition above about 27%; inactive means the rest.

Target: Fructose-bisphosphate aldolase (Mycobacterium tuberculosis (strain ATCC 25618 / H37Rv)) (UniProt P9WQA3)
Sequence (P9WQA3 whole entry, looked up): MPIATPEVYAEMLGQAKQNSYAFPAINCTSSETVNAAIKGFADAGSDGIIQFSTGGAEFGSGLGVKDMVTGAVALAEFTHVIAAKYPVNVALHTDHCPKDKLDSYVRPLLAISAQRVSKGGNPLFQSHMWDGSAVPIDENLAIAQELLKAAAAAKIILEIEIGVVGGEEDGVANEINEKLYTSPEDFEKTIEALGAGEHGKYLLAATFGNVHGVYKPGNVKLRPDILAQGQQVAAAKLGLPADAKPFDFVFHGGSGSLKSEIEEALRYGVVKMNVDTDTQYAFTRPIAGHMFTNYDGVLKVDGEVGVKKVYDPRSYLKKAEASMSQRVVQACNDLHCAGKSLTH
Experiment: M. tuberculosis aldolase activity blockers – biochemical, fluorescence, strain H37Rv, primary screen (AID 588726);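 further: 0% = vehicle and 100% = reference inhibitor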
Settings: purified M. tuberculosis FBA, fluorescence read-out, at 1 µM, stronger effect = higher value

Row | SMILES | inhibition
1 | COc1cc(N)c(Cl)cc1C(=O)OCC(=O)c1ccc2c(c1)NC(=O)CO2 | -2.6%
2 | Cc1ccc2nnn(Cc3cccc(C(C)(C)C)c3O)c2c1 | -1.49%
3 | CC(C)(C)CN1CCNC(=O)C1CC(=O)NC1Cc2ccccc2C1 (stereo not given) | 1.64%
4 | CCOC(=O)CNC(=O)CSc1ncccc1-c1nc2ccccc2[nH]1 | 8.03%
5 | CCc1cc(=O)oc2c(C)c(OCC(=O)N3CC[C@@]4(O)CCCC[C@H]4C3)ccc12 | 36.8% (active)
6 | O=[N+]([O-])c1ncc(Br)cc1Nc1ccccc1 | -5.84%
7 | O=S(=O)(c1ccc(F)cc1)N1CCN(C(=S)NC2CCCC2)CC1 | 0.47%
8 | O=C(NC1CCCC1)C1CC(=O)N(c2ccc(F)cc2)C1 (stereo not given) | -3.06%
9 | O=C(Nc1cccc2ccccc12)N1CCC2(CC1)OCCO2 | 44.6% (active)
10 | CCc1ccc(OCC(=O)OCC(=O)c2c(N)n(C)c(=O)n(C)c2=O)cc1 | 3.53%
11 | Cn1c(=O)c2c(nc(N3CCOCC3)n2CCNC2=NCCC2)n(C)c1=O | 0.36%
12 | Cn1c(C(=O)NCCN2CCc3ccccc3C2)cc2c(=O)[nH]c3ccccc3c21 | 5.1%
13 | COc1cccc(NC(=O)CN(C)C(=O)CSC(=S)N2CCCC2)c1 | 3.18%
14 | O=C(NCCc1ccccn1)c1cc(-c2ccc(Cl)cc2)nc2ccccc12 | -0.88%
15 | Cc1occc(=O)c1OCc1c(Cl)cccc1Cl | 2.61%
16 | Cc1cc(C)c(NC(=S)N2CCCC2C(=O)O)c(C)c1 (stereo not given) | 0.88%
17 | Cc1ccc(S(=O)(=O)N2CCN(C(=O)c3ccc(-n4cncn4)c([N+](=O)[O-])c3)CC2)cc1 | -0.25%
18 | COc1ccc(-n2nc(C(=O)NCC(=O)Nc3cccc(C)n3)c3ccccc3c2=O)cc1 | -0.39%
19 | COc1ccccc1NC(=O)COC(=O)COc1ccccc1F | -0.62%
20 | CCOC(=O)c1cc2cc(-c3c(C(=O)OCC)oc4cc(O)cc(O)c4c3=O)ccc2o1 | 0.2%
21 | Cc1nc2scc(-c3cccs3)c2c(=O)n1N | -0.89%
22 | COc1cc(Cl)c(C)cc1NC(=O)COC(=O)c1cc(SC)ccc1Cl | 7.33%
23 | COc1ccccc1N1CCN(CC(=O)NCCc2ccc(S(N)(=O)=O)cc2)CC1 | 0.12%

Row | SMILES | inhibition
24 | CCC(C)NCC(=O)Nc1ccc([N+](=O)[O-])cc1C(=O)Nc1ccccc1F (stereo not given) | -4.2%
25 | CC1(C)CC(=O)c2cc(OCC(=O)NCC3CCCO3)ccc2O1 (stereo not given) | 78.8% (active)
26 | CCN(CC(=O)Nc1c(F)cccc1F)C(=O)c1cnc(C)cn1 | 2.56%
27 | CC(C)N1CCC(NC(=O)Nc2ccccc2)CC1 | 0%
28 | CCOC(=O)C=Cc1ccc(C(=O)OCC)[nH]1 | -4.99%
29 | Cc1ccc(C(=O)OC(C)CN2CCOCC2)cc1 (stereo not given) | -3.53%
30 | CCn1c(CSc2nc(C)cc(C)n2)nnc1SCC(N)=O | -3.73%
31 | CCC(=O)Nc1ccccc1C(=O)N1CCN(Cc2ccccc2)CC1 | 1.09%
32 | CCC(C)(C)NC(=O)C(c1cccc(OC)c1OC)N(CC(C)C)C(=O)CCC(=O)Nc1cc(C)on1 (stereo not given) | -1.74%
33 | NC(=S)NN=Cc1ccc(OC(=O)COc2cc(Cl)c(Cl)cc2Cl)cn1 | 4.26%
34 | C#Cc1ccc(NC(=O)C2(C)CCN2C(=O)Cc2ccc(-c3ccccc3)cc2)cc1 (stereo not given) | -1.12%
35 | CN1CCn2cnc(C(=O)NCC(=O)OC(C)(C)C)c2C1=O | -1.37%
36 | O=C(NCc1ccccc1)c1onc(CSc2ccncc2)c1C(=O)NCc1ccccc1 | 0.92%
37 | Fc1ccccc1CNC(=S)Nc1ccc(Cl)cc1 | 0.3%
38 | CCCCNc1c(-c2cccc(Sc3ccc(OC)cc3)c2)nc2ccccn12 | 40.1% (active)
39 | COc1ccccc1CCNC(=O)C1CCN(C(=O)/C=C/c2ccccc2)CC1 | 81.2% (active)
40 | Cc1ccsc1C(=O)N[C@@H](C)c1nnc2ccccn12 | 51.8% (active)
41 | CNS(=O)(=O)c1cccc(C(=O)NC2CCCc3ccccc32)c1 (stereo not given) | 5.34%
42 | O=C1CC2(CCCC2)Oc2ccc(Cl)cc21 | 2.17%
43 | O=C(O)C1CCC(CNS(=O)(=O)c2ccc(Br)cc2)CC1 (stereo not given) | 0.74%
44 | COc1cccc2cc(C(=O)N(C)C)c(=O)oc12 | -1.37%
45 | Cc1ccc(Cn2c(C)nc3c(c2=O)c2nc4ccccc4nc2n3Cc2ccco2)cc1 | 47.6% (active)
